In the library only some 3.6% were active in any assay of this set; here they are far more common.
Pf apPOL block – Pf-apPOL inhibitors, biochemical, fluorescence; Plasmodium falciparum apicoplast DNA polymerase (apPOL); Recombinant Pf-apPOL, molecular beacon fluorescence, 1.5 h; inhibition, % at 10 µM; 210,000 tested, 0.25% active
mHTT CaM bind – mutant huntingtin-calmodulin interaction inhibitors – biochemical, AlphaScreen, primary screen. AlphaScreen His-mHTT/GST-CaM binding, luminescence. inhibition, % at 15 µM. 190,000 tested, 3.6% active. AID 1671202, 2021
Target sequence (P42858 whole entry, looked up, change not shown): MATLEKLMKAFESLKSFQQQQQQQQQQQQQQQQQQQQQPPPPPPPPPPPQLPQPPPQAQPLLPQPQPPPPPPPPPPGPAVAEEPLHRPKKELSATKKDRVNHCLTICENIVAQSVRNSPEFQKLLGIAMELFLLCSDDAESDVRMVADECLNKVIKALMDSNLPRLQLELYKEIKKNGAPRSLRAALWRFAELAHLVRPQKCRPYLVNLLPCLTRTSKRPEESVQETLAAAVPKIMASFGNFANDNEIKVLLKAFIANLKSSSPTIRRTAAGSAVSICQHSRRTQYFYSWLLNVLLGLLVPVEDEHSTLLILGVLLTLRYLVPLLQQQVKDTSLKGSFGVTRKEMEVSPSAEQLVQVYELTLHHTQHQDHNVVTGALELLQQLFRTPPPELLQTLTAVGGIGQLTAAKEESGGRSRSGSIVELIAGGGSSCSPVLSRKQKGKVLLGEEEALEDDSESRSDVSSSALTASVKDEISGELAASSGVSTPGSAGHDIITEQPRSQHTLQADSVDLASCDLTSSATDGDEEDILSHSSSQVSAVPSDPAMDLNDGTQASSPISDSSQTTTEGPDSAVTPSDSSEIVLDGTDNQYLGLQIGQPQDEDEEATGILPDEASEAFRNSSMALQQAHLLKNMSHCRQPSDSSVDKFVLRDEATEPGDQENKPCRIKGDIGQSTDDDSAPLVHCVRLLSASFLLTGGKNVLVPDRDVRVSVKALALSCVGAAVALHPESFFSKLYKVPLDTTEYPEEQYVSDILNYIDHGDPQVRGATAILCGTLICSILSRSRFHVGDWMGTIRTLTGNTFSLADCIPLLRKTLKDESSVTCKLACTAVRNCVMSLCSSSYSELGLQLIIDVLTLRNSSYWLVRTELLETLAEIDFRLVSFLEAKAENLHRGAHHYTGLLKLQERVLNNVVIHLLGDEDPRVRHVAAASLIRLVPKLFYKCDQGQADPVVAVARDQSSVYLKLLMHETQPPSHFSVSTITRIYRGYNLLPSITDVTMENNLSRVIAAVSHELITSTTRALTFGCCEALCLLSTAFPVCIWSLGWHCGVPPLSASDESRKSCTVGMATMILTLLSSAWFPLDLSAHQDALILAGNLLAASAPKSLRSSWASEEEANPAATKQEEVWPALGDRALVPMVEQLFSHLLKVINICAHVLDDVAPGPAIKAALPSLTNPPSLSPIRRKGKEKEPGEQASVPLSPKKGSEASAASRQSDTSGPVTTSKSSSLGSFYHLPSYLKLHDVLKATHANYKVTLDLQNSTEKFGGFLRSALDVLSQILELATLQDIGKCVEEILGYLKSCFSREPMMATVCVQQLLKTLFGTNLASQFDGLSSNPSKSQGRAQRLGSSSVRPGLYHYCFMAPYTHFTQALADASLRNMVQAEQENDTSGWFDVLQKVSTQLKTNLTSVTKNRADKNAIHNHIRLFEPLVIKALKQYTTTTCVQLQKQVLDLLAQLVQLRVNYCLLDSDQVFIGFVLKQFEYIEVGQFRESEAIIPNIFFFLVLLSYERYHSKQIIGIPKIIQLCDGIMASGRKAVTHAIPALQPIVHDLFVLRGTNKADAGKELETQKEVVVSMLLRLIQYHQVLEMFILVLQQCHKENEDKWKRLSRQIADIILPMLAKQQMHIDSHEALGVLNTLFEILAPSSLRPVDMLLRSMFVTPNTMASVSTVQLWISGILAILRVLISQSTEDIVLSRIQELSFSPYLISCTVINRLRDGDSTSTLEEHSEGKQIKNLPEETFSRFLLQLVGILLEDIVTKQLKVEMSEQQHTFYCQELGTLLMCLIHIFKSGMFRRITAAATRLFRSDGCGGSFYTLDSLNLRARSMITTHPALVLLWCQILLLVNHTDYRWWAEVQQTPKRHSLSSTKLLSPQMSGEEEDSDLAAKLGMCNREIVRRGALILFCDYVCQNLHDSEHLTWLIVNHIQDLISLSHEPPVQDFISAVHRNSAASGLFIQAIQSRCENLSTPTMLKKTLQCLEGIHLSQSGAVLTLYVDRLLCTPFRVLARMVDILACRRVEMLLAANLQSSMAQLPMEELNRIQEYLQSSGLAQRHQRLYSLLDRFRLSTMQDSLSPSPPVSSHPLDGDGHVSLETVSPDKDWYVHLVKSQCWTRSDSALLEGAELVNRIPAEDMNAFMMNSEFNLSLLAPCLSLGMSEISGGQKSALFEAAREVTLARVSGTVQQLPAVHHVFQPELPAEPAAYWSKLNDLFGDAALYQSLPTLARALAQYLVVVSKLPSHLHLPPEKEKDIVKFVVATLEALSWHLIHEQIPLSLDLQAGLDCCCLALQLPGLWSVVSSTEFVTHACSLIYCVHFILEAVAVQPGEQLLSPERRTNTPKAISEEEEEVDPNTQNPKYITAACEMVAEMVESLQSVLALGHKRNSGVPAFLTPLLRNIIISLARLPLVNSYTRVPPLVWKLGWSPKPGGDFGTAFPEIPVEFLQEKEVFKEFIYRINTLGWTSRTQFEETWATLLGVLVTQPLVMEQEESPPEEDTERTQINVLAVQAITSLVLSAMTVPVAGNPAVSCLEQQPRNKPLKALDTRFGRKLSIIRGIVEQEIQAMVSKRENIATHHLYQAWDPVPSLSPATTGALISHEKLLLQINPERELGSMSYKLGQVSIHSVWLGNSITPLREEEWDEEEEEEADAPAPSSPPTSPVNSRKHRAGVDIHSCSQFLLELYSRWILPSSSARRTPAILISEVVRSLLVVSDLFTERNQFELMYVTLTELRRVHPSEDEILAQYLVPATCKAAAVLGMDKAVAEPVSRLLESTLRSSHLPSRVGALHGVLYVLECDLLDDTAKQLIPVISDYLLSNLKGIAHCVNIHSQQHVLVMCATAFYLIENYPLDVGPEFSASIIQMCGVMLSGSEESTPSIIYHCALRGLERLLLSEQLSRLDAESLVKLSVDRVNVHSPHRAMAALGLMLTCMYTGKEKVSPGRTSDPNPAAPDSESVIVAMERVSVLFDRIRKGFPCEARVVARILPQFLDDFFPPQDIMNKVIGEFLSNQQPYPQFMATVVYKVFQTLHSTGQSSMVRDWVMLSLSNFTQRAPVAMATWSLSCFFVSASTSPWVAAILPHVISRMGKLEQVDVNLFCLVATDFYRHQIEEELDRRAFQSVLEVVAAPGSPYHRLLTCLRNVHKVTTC
Of the large screens only hits and unclear results are named; the others gave an inactive call. Rule as the data show it: active = inhibition above about 50%; inactive = the rest.

CCC(=O)Nc1ccccc1Cl	none
CCCCC(=O)NC(c1cccs1)c1cc([N+](=O)[O-])c2cccnc2c1O (stereo not drawn)	mHTT CaM bind 96
COCCNC(=O)C1(C)CCC(=O)N1Cc1cccc(F)c1 (stereo not drawn)	none
COc1ccc(CCNC(=O)c2ccc3c(c2)NC(=O)C2CCCCN32)cc1OC (stereo not drawn)	none
Cc1nc2ccccc2c(C(=O)O)c1-c1ccccc1	none
COc1cccc(C2=NOC(C(=O)N3CCCC3)C2)c1 (stereo not drawn)	none
CCCCCCCCCn1cc[n+](CCCCCCCCC)c1C	mHTT CaM bind 100 (no result: Pf apPOL block)
CCOc1ccc(/C=C2\C=C(c3cc(OC)ccc3OC)OC2=O)cc1	none
CN1C(=O)C(O)(CC(=O)c2ccc(F)cc2)c2ccccc21 (stereo not drawn)	none
Cc1c(N=Cc2cccn2-c2ccc([N+](=O)[O-])cc2)c(=O)n(-c2ccccc2)n1C	none
COCc1cc(C(C)(C)C)c(O)c(O)c1C(C)(C)C	mHTT CaM bind 62
COc1ccc(S(=O)(=O)N2CCN(c3ccc([N+](=O)[O-])cc3)CC2)cc1	none
CCS(=O)(=O)N1CCN(C(=O)c2cccc(Cl)c2)CC1	none
O=C(NC1CCS(=O)(=O)C1)C1CCCN(S(=O)(=O)c2ccccc2)C1 (stereo not drawn)	none
CN(C)c1ccc(NC(=O)c2ccncc2)cc1	mHTT CaM bind 70
CN(C)c1ccc(/C=C/c2cc(C(F)(F)F)[nH]c(=O)n2)cc1	none
COc1ccc2nc(-c3cccc(NC(=O)COc4ccc(C(C)=O)cc4OC)c3)cn2n1	mHTT CaM bind 64.2
c1cn(CCCNc2ncnc3nc[nH]c23)cn1	none
COc1ccc(N2CCN(CC(O)COc3ccc(Cl)c(C)c3)CC2)cc1 (stereo not drawn)	mHTT CaM bind 82.7
NNc1nc(-c2ccccc2)c2cc(Br)ccc2n1	mHTT CaM bind 76.4
Cc1ccnc(NC(c2cccnc2)c2ccc3cccnc3c2O)c1 (stereo not drawn)	mHTT CaM bind 100
CC(C)=NNC(=O)c1cccnc1	none (no result: mHTT CaM bind)
N#CCCSc1ccccc1NC(=O)c1ccc2ncsc2c1	none
CC(C)C(=O)NC(c1ccc(Cl)cc1)c1ccc2cccnc2c1O (stereo not drawn)	mHTT CaM bind 95
COc1ccc(NC(=O)N2CCC3(CC2)Nc2cc(F)ccc2-n2cccc23)cc1OC	mHTT CaM bind 61.1
COc1ccc(-n2nc3cc(C)c(NC(=O)c4ccc([N+](=O)[O-])c(C)c4)cc3n2)cc1	none
O=[N+]([O-])c1ccc(CSc2ccccn2)cc1	none (no result: mHTT CaM bind)
O=c1[nH]c2c(s1)C(c1ccc(O)cc1)C1C3CCC(C3)C1S2 (stereo not drawn)	mHTT CaM bind 63
Cc1cc(Nc2ccc(N(C)C)cc2)c2cc(Cl)ccc2n1	mHTT CaM bind 73
COc1ccc(-c2noc(-c3cc([N+](=O)[O-])ccc3Cl)n2)cc1OC	none
O=C(C1=CN(c2cccc(F)c2)c2cc(F)ccc2S1(=O)=O)N1CCOCC1	none
CCCCN(CC)S(=O)(=O)c1ccc(C)cc1	none
CCOC(=O)C(C#N)=CNC1CCN(Cc2ccccc2)CC1	none (no result: mHTT CaM bind)
O=C(Nc1ccc(NC(=O)c2cccc(Br)c2)cc1)c1ccccc1	none
CC(C)C(C(=O)O)N1C(=O)C(=Cc2ccccc2)SC1=S (stereo not drawn)	none
CC1CCN(C(=O)C2c3ccccc3CCN2CC(=O)Nc2cc(F)ccc2Cl)CC1 (stereo not drawn)	none
CCCCC[C@H](C)N1C[C@@H](COCc2ccccc2)Oc2cc(N3CC[C@H](O)C3)ccc2S1(=O)=O	mHTT CaM bind 88
CCc1onc(C)c1C1CCCN1C(=O)Nc1ccc(C)c(F)c1 (stereo not drawn)	none
O=C(Nc1nc(-c2ccccn2)cs1)c1ccc(S(=O)(=O)N2CCc3ccccc32)cc1	mHTT CaM bind 97
CC(C)OCCCNC(=O)C1(C)CCC(=O)N1Cc1cccnc1 (stereo not drawn)	none
Cc1cccc(C(=O)N2CCC(=O)N([C@H](COCc3cccc(Cl)c3)Cc3ccccc3)CC2)c1	mHTT CaM bind 98.8
c1ccc(Cc2c[nH]c3ccccc23)cc1	mHTT CaM bind 61
O=C(CN1CCC(c2nc(-c3cccs3)no2)CC1)NCc1ccccc1	none
Cc1ccc(NC(=O)N2CCc3c(c(COCc4cccc(F)c4)nn3C)C2)cc1C	none
O=C(CSc1nc2c(cnn2-c2ccccc2)c(=O)[nH]1)Nc1ccc2c(c1)OCCO2	none
COc1ccc(N=c2oc3c(C)ncc(CO)c3cc2C(=O)Nc2cccc(C)c2)c(OC)c1	none
CC(=O)N1c2ccccc2NC2=C(C(=O)CC(c3ccc(F)cc3)C2)C1c1cccnc1 (stereo not drawn)	none
CCC(=O)NCCc1csc(C2CCCN(C(=O)c3cccc(C)c3)C2)n1 (stereo not drawn)	none
O=C(NCc1ccccn1)c1sc2ccccc2c1Cl	none
CN(C(=O)Cc1c[nH]c2ccccc12)C(C(=O)Nc1ccc2c(c1)OCCO2)c1ccccc1 (stereo not drawn)	none

Source: PubChem (University of Kansas High Throughput Screening Laboratory)
